Results filed as inconclusive are left out. Where a call stands in place of a potency, no number is given. Activity calls are given as the source filed them. Calls follow the shape of the full dose curve.
Each molecule was assayed against Beta-2 adrenergic receptor (Homo sapiens) (UniProt P07550) (assay: Adrenergic beta2 receptor (ADRB2) small molecule antagonists, cell-based qHTS assay (AID 1963592; also: nearly all actives have a fitted effect of over 50% in size)). Conditions: CHO-ADRB2 cells, isoproterenol-stimulated cAMP HTRF ratio, 0.5 h; series mostly up to 92.4 µM.
From the text: U.S. Tox21 Program National Center for Advancing Translational Sciences [NCATS] Division of Preclinical Innovation [DPI] U.S. Environmental Protection Agency [EPA] National Institutes of Environmental Health Sciences [NIEHS] National Toxicology Program [NTP] U.S. Food and Drug Administration [FDA] Tox21 Assay Overview: Beta adrenergic receptors (Beta-ARs) belong to the G-protein coupled receptor (GPCR) superfamily, includes three subtypes - beta1, beta2, and beta3. Beta1-AR is the predominant receptor subtype expressed in the heart, and beta2-AR is expressed in the kidney, lung, blood vessel and in the heart, and beta3 is found in the adipocytes. Beta1 and 2 ARs couple to Gs protein and elevate cyclic adenosine mono phosphate (cAMP), which activates protein kinase A and leads to the downstream signaling responsible for the physiological actions. Beta-AR agonists or antagonists are the most prescribed therapeutic agents for heart failure and asthma, and these were one of the first target receptors for the rational drug design. Tox21 10K compound library was screened using the cAMP-Gs dynamic assay (Cisbio Bioassays, Shelton, CT) to identify agonists/antagonists of the Gs-coupled human adrenergic, beta2 receptor (ADRB2) in the CHO-ADRB2 cell line (Codex BioSolutions, Inc. Gaithersburg, MD), which stably over-expresses ADRB2. The principle of cAMP-Gs dynamic assay is based on HTRF technology, which facilitates the fluorescence resonance energy transfer (FRET) between donor Europium cryptate and acceptor d2-labeled cAMP. The cAMP generated within cells competes with the red acceptor, d2-labled cAMP, for binding to the monoclonal anti-cAMP-cryptate (Europium donor). An increase in intracellular cAMP leads to the disruption of FRET signal, and the signal is inversely proportional to the cAMP concentration. Propranolol HCl (Sigma-Aldrich, St. Louis, MO) was used as a positive control in the screening.
Tox21 Assay Protocol Summary: CHO-ADRB2 cells were dispensed at 1,000/well in 4uL assay medium into white/solid 1536-well plates (Greiner Bio-One North America Inc., Monroe, NC) using a Multidrop Combi dispenser (ThermoFisher Scientific, Waltham, MA). The assay plates were incubated at 37C and 5% CO2 for an overnight (18-20hr). Then positive control and test compounds dissolved in DMSO were transferred to the assay plates at 23nL using a Pintool station (Wako, San Diego, CA). Following the compound and positive control transfer, 1uL agonist-stimulation mix containing 1nM Isoproterenol HCl, 100uM IBMX and 25uM Ro-20-1724 was added to each well of the assay plates using BioRAPTR Flying Reagent Dispenser (FRD, Beckman Coulter, Brea, CA). The assay plates were incubated at room temperature for 0.5hr. Then 2.5ul each d2-labled cAMP and anti-cAMP-cryptate solutions were added separately to each well of the assay plates using an FRD and the assay plates were incubated at room temperature for 1hr. The fluorescence signal was measured at two different wavelengths (665nm and 615nm) using an Envision plate reader (Perkin Elmer, Shelton, CT). Data were expressed as the ratio of 665 nm/615 nm.
Potency is read from the fitted curve at half-maximal effect.

Sequence of Beta-2 adrenergic receptor (Homo sapiens) (P07550 whole entry, looked up): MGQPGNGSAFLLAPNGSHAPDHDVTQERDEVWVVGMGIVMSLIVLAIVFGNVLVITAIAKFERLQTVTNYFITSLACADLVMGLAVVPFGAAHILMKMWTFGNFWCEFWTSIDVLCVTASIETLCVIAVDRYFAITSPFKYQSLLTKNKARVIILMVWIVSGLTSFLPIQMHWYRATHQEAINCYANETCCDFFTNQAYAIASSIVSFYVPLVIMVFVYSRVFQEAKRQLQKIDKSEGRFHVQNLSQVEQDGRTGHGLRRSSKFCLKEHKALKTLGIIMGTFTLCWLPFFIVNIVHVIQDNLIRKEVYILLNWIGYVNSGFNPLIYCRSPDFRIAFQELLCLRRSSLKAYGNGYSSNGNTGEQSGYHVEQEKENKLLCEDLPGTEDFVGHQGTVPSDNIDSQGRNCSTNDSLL

SMILES	activity change, negative = inhibition	Potency
CC(CSC(=O)c1ccccc1)C(=O)N1C[C@@H](Sc2ccccc2)C[C@H]1C(=O)O (stereo not given in full)	10.2% [at 19 µM] (inactive)	–
Nc1ccn([C@@H]2O[C@H](CO)[C@@H](O)[C@@H]2O)c(=O)n1	–	inactive
C1=CC2C3C=CC(C3)C2C1 (stereo not given)	–	inactive
CC(C)(C)c1cc(CO)cc(C(C)(C)C)c1O	–	inactive
CO/N=C(/C(=O)N[C@@H]1C(=O)N2C(C(=O)[O-])=C(C[n+]3ccn4ncccc43)CS[C@H]12)c1nsc(N)n1	–	inactive
Cc1cnc(C(=O)NCCc2ccc(S(=O)(=O)NC(=O)NC3CCCCC3)cc2)cn1	–	inactive
CN1CCCN=C1/C=C/c1cccs1	–	inactive
O=C(O)CCn1c2c(c3ccccc31)C[C@H](NS(=O)(=O)c1ccc(F)cc1)CC2	–	inactive
CNCc1ccc(NC(=O)c2c[nH]c3c2C(=O)CCC3)cc1	–	inactive
COc1ccc2c(c1)c1c3n2CCN(C)C3=NCC1	–	inactive
CCCCC1C(=O)N(c2ccccc2)N(c2ccc(O)cc2)C1=O (stereo not given)	–	inactive
CC(C)COC(=O)CCCCC(=O)OCC(C)C	–	inactive
CCCCC(=O)O[C@]1(C(=O)CO)[C@@H](C)C[C@H]2[C@@H]3CCC4=CC(=O)C=C[C@]4(C)[C@@]3(F)[C@@H](O)C[C@@]21C	–	inactive
CC(C)(C)c1ccc(C(=O)O)cc1	–	inactive
O=C1CCCCCCCCCCCC(=O)OCCO1	–	inactive
COc1cc(C=C2CCC/C(=C\c3ccc(O)c(OC)c3)C2=O)ccc1O	–	inactive
Clc1ccc(C(Cn2ccnc2)OCc2ccsc2Cl)c(Cl)c1 (stereo not given)	–	29.8 µM (active)
COc1nc(N)nc2c1ncn2[C@@H]1O[C@H](CO)[C@@H](O)[C@@H]1O	–	inactive
COc1ccc(/C=N/NC(=O)c2ccncc2)cc1OC	–	inactive
O=C(Cl)c1ccc(Cl)cc1Cl	–	inactive

SMILES	activity change, negative = inhibition	Potency
COc1cc(/C=C/c2ccccc2)oc(=O)c1	–	inactive
CC(C)c1ccc2ncccc2c1	–	inactive
O=S(=O)(O)c1cc(S(=O)(=O)O)c2ccc3c(S(=O)(=O)O)cc(S(=O)(=O)O)c4ccc1c2c43	1.38% [at 19 µM] (inactive)	–
CCCCC=O	–	inactive
CN(Cc1ccc(C(C)(C)C)cc1)Cc1cccc2ccccc12	–	inactive
Oc1ccc(Cc2ccccc2)cc1	–	inactive
CN(C)c1ccc(C2(c3ccc(N(C)C)cc3)OC(=O)c3cc(N(C)C)ccc32)cc1	–	inactive
C[N+]1(C)CCC(OC(=O)C(O)(c2ccccc2)C2CCCC2)C1 (stereo not given)	–	inactive
CCn1nc(C)c2c1C(=O)NCC(c1ccc(O)cc1)=N2	–	inactive
CC[N+](C)(CC)CCOC(=O)C1c2ccccc2Oc2ccccc21	–	inactive
COc1cc2c(cc1OC)-c1cc(=Nc3c(C)cc(C)cc3C)n(C)c(=O)n1CC2	–	inactive
O=C(O)c1ccc(O)c(O)c1	–	inactive
CC(=O)Oc1ccc2c(c1)CC[C@@H]1[C@@H]2CC[C@]2(C)[C@@H](O)CC[C@@H]12	–	inactive
CC[C@H]1OC(=O)[C@H](C)[C@@H](O[C@H]2C[C@@](C)(OC)[C@@H](O)[C@H](C)O2)[C@H](C)[C@@H](O[C@@H]2O[C@H](C)C[C@H](N(C)C)[C@H]2O)[C@](C)(O)C[C@@H](C)CN(C)[C@H](C)[C@@H](O)[C@]1(C)O	–	inactive
O=Cc1ccc(Cl)c([N+](=O)[O-])c1	–	inactive
Cc1nc2sccn2c(=O)c1CCN1CCC(=C(c2ccc(F)cc2)c2ccc(F)cc2)CC1	–	inactive
C[C@H]1O[C@@H](O[C@H]2[C@@H](O)C[C@H](O[C@H]3[C@@H](O)C[C@H](O[C@H]4CC[C@@]5(C)[C@H](CC[C@@H]6[C@@H]5C[C@@H](O)[C@]5(C)[C@@H](C7=CC(=O)OC7)CC[C@]65O)C4)O[C@@H]3C)O[C@@H]2C)C[C@H](O)[C@@H]1O	–	inactive
O=S(=O)(O)SSS(=O)(=O)O	–	inactive
CCCC(C)C(=O)O (stereo not given)	–	inactive
C=C1CC[C@H]2C[C@@H]1C2(C)C	–	inactive
